In PubChem BioAssay (NCI) one finds growth data, which are given here for 40 compounds.

The panel holds about 83,000 compounds, 20% with a hit somewhere; the sample as a whole holds those more often.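 Compound tested at a single concentration for 48 hours in 96-well plates; a percent growth value below 10 was scored as active.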 Calls of active or inactive are those of the source.

The test relates to HL-60(TB) leukemia. Put plainly: NCI-60 one-dose screen, 48 h (100 = growth as untreated, 0 = no growth, -100 = all killed). Particulars: 10 µM unless noted.
For `CCC1=CC2CN(C1)Cc1c([nH]c3ccccc13)[C@@](C(=O)OC)(c1cc3c(cc1OC)N(C)[C@H]1[C@@](O)(C(=O)OC)[C@H](OC(C)=O)[C@]4(CC)C=CCN5CC[C@]31[C@@H]54)C2` (stereo not given in full), the growth was -15.6% (active).

`Clc1cccc(Nc2ncnc3ccc(-c4cnc5[nH]ccc5c4)cc23)c1`: the growth is 105% (inactive).

As for `CC(C)(C#N)N1CCN(c2ccccc2Cl)CC1`, the growth was 103% (inactive).

In the case of `CCCCCCCCc1ccc(OCCOCC[N+](C)(C)CC)cc1` (tested in a mixture with another compound), the growth was 2.54% (active).

Consider `C/C(=C\CCc1ccoc1)CC/C=C(\C)CCCN1CCOCC1`, for which the growth was 35.5% (inactive).

With `Cc1ccc(NCCN(C)CC(C)O)c2c(=O)c3ccccc3sc12` (stereo not given), the growth was 31.3% (inactive).

For `Cc1ccc(/C=C2\COc3ccc(O)c(O)c3C2=O)cc1`, the growth is -15% (active).

Take `COc1cccc(/C=C/C(=O)c2cc3c(N)c(C(=O)Nc4cccc5ccccc45)sc3nc2C)c1`: the growth was 3.98% (active).

In the case of `CC(C)C[C@H](NC(=O)Cn1ccc(NCc2ccccc2)cc1=O)B(O)O`, the growth was 3.72% (active).

Turning to `Cc1nnc(/N=C2\NC(=O)/C(=C/C=C/c3ccccc3)S2)s1`, the growth is 75.3% (inactive).

Regarding `Nc1ccc(Br)cn1`, the growth is 75.5% (inactive).

For the compound `CCOC(=O)/C(=C/c1ccccc1)C(=O)c1ccccc1`, the growth was 34.5% (inactive).

On to `COC(=O)[C@H](Cc1cn(C)cn1)NC(=O)[C@H](C)NC(=O)Nc1cc(C(F)(F)F)cc(C(F)(F)F)c1`, for which the growth is -70.4% [100 µM] (active).

For the compound `COc1ccc2nc(SCC(=O)Nc3ccccc3C)[nH]c2c1`, the growth was 100% (inactive).

For `O=C(N/N=C\c1ccc(Cl)cc1)C(=O)N/N=C\c1ccc(Cl)cc1`, the growth was 108% (inactive).

Regarding `CC[C@@H](C(=O)[C@@H](C)[C@@H](O)[C@H](C)[C@@H]1O[C@@H]([C@@H](CC)C(=O)N(CC)CC)CC[C@@H]1C)C1O[C@]2(C=CC(=O)[C@]3(CC[C@@](C)([C@H]4CC[C@](O)(CC)[C@H](C)O4)O3)O2)[C@H](C)C[C@@H]1C` (stereo not given in full), the growth is -36.4% (active).

Take `COc1cc(/C=C/C(=O)c2c(C)n([O-])c3cc(C)c(C)cc3[n+]2=O)cc(OC)c1OC`: the growth was 32.9% (inactive).

Turning to `Cc1ccc([N+](=O)[O-])cc1Br`, the growth was 80.6% (inactive).

Turning to `C=C(C)[C@@H]1CC[C@]2(C(=O)NCCNCCNCCN)CC[C@]3(C)[C@H](CC[C@@H]4[C@@]5(C)CC[C@H](O)C(C)(C)[C@@H]5CC[C@]43C)[C@@H]12`, the growth is -24% [100 µM] (active).

Consider `O=C(O)C(SC(C(=O)O)c1ccccc1)c1ccccc1` (stereo not given), for which the growth was 95% (inactive).

For the compound `C/C(=N\O)C(=O)NCCCCCC(=O)Nc1ccccc1`, the growth is 93.2% (inactive).

Regarding `OC1Cc2ccccc2C1`, the growth is 100% (inactive).

In the case of `CCCCCC/C=N/Nc1ccc([N+](=O)[O-])cn1`, the growth was 62.5% (inactive).

Turning to `COc1ccc(-n2c(COc3ccc(F)cc3)n[nH]c2=S)cc1`, the growth is 126% (inactive).

Consider `Cc1ccc(Nc2nnc(-c3ccc(Cl)cc3)o2)c(C)c1`, for which the growth was 84.2% (inactive).

For the compound `COC(=O)c1c[n+]([O-])ccc1OC`, the growth is 106% (inactive).

As for `C=C(C)[C@@H]1CC[C@]2(CO)CC[C@]3(C)[C@H](CC[C@@H]4[C@@]5(C)CCC(NCCc6ccc(O)cc6)C(C)(C)[C@@H]5CC[C@]43C)[C@@H]12` (stereo not given in full), the growth was -50.4% (active).

Take `COC(=O)c1ccccc1N(C)C`: the growth is 87.6% (inactive).

`CCN1CCN(c2nc3ccccc3c3c(=O)c4ccccc4sc23)CC1`: the growth is 76.4% (inactive).

For the compound `N=C(N)c1ccc(-c2ccc(-c3ccc(F)cc3)s2)cc1`, the growth was -56.1% (active).

As for `OCCNCCNc1c2ccccc2nc2ccccc12`, the growth was 86.2% (inactive).

In the case of `CCOC1(OCC)OC(c2ccccc2)=C(C#N)C(/C=C\c2ccccc2)C1(OCC)OCC` (stereo not given), the growth is 80.1% (inactive).

On to `COc1cc(C(=O)OCCCCCCCCCCC[P+](c2ccccc2)(c2ccccc2)c2ccccc2)ccc1O`, for which the growth was -56% (active).

With `CCCCN1C(=O)/C(=c2\sc3n(c2=O)NC2C(N=3)N(CC)C(=O)N2CC)c2ccccc21` (stereo not given), the growth was 21.3% (inactive).

Turning to `C[C@@H]1CC[C@@H]2[C@@H]1[C@H](OC(=O)c1ccc3ccccc3c1)[C@]1(C3CCCCC3)C[C@@H](OC(=O)CO)[C@@]2(C)O1`, the growth is 30.6% (inactive).

Take `CC1(C)C(=O)/C(=C\c2ccc(C(F)(F)F)cc2)C[C@]2(C)[C@H]3CC[C@@H]4[C@H]5[C@H](C(=O)/C=C/c6ccc(C(F)(F)F)cc6)CC[C@]5(CO)CC[C@@]4(C)[C@]3(C)CC[C@@H]12`: the growth was 92% (inactive).

With `CN(C)c1ccc2cc(-c3ccc(Cl)c(Cl)c3)c(N)nc2c1`, the growth is 10.5% (inactive).

For `CCCCCCCCCCCC(=O)OC(C)C(=O)NCCCC` (stereo not given), the growth was 99.4% (inactive).

On to `CCCCCCCCCCCC[n+]1ccc(CCCCCCCCC)cc1`, for which the growth is -53.3% (active).

Turning to `O=C(/C=C/c1ccccc1)c1cccc2ccccc12`, the growth is 33.7% (inactive).
